In the supplement of paper PMC12067093, “Discovery and optimisation of a covalent ligand for TRIM25 and its application to targeted protein ubiquitination” (Chemical Science, 2025):
Of roughly 21,000 targets only a part is listed; those with the largest changes were picked by preference.

Compound: Cc1cc(ccc1-c1ccccc1)C(=O)N1CCCN(CC1)C(=O)CCl [compound 10]
Test: probe-labelled cysteine peptide fold change vs DMSO (competition) (log2 fold change); higher = less target engagement (more negative = stronger competition)
Conditions: THP-1, incubation time: 4 h
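Also: competitive profiling in live THP-1 cells: cysteine peptides tagged with an iodoacetamide desthiobiotin (IA-DTB) probe, intensity after compound treatment relative to DMSO-treated cells.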

Chain of UniProt A5PLN9 (A5PLN9 whole entry, looked up): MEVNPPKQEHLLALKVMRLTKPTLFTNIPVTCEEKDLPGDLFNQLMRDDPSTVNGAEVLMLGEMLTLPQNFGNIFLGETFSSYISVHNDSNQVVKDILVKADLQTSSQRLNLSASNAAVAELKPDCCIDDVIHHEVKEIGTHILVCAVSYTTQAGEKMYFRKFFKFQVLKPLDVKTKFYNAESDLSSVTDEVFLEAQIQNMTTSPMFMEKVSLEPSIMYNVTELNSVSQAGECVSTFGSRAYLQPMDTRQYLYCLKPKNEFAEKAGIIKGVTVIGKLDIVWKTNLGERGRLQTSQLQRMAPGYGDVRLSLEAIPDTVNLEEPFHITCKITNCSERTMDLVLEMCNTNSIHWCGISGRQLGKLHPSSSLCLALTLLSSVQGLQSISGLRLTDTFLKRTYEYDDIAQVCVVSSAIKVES
Chain of UniProt Q9NNW7 (Q9NNW7 whole entry, looked up): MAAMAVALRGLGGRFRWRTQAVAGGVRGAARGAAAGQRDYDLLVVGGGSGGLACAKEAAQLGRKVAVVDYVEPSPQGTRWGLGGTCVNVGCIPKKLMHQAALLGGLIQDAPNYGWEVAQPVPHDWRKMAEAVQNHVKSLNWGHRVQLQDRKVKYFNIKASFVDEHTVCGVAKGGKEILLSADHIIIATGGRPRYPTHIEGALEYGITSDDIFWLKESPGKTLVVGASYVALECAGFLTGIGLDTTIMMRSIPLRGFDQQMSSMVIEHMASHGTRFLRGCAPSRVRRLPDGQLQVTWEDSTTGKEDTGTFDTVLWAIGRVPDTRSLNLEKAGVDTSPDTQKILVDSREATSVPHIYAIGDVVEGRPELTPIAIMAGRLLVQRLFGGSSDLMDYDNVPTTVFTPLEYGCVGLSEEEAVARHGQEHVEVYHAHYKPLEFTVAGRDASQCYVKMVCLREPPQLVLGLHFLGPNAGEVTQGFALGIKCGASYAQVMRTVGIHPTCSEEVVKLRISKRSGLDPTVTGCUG
Chain of UniProt O15042 (O15042 whole entry, looked up): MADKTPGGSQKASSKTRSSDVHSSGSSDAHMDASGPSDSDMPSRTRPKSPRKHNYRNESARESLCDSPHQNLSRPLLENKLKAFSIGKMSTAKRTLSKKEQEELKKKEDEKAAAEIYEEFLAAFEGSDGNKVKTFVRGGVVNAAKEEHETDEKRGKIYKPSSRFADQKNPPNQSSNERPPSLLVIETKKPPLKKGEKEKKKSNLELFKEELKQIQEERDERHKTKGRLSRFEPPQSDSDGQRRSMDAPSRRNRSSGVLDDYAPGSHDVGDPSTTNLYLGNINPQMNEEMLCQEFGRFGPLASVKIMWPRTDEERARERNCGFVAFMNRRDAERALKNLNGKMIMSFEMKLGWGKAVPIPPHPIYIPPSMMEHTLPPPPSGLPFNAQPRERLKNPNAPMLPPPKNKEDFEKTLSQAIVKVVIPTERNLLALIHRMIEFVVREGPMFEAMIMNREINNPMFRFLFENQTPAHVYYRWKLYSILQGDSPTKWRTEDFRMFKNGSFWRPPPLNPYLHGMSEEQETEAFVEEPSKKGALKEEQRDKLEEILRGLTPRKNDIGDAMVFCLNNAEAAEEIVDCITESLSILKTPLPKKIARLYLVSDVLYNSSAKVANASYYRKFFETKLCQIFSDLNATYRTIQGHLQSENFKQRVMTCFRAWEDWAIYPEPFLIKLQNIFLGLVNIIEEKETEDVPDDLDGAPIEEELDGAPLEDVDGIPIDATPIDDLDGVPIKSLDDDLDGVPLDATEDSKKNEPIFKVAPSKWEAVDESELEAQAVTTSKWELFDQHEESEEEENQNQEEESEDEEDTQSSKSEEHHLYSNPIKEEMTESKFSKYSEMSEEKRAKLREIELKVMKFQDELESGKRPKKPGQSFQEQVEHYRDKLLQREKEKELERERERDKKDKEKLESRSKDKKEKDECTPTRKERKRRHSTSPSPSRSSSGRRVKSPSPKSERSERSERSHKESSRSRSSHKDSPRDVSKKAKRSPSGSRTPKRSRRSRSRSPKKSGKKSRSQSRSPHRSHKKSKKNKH
Chain of UniProt Q9Y3C8 (Q9Y3C8 whole entry, looked up): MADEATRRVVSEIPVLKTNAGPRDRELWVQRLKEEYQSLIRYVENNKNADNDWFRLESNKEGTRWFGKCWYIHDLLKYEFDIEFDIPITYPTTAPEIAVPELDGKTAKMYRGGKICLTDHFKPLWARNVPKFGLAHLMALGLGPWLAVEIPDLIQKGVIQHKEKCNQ
Chain of UniProt Q9NYU2 (Q9NYU2 whole entry, looked up): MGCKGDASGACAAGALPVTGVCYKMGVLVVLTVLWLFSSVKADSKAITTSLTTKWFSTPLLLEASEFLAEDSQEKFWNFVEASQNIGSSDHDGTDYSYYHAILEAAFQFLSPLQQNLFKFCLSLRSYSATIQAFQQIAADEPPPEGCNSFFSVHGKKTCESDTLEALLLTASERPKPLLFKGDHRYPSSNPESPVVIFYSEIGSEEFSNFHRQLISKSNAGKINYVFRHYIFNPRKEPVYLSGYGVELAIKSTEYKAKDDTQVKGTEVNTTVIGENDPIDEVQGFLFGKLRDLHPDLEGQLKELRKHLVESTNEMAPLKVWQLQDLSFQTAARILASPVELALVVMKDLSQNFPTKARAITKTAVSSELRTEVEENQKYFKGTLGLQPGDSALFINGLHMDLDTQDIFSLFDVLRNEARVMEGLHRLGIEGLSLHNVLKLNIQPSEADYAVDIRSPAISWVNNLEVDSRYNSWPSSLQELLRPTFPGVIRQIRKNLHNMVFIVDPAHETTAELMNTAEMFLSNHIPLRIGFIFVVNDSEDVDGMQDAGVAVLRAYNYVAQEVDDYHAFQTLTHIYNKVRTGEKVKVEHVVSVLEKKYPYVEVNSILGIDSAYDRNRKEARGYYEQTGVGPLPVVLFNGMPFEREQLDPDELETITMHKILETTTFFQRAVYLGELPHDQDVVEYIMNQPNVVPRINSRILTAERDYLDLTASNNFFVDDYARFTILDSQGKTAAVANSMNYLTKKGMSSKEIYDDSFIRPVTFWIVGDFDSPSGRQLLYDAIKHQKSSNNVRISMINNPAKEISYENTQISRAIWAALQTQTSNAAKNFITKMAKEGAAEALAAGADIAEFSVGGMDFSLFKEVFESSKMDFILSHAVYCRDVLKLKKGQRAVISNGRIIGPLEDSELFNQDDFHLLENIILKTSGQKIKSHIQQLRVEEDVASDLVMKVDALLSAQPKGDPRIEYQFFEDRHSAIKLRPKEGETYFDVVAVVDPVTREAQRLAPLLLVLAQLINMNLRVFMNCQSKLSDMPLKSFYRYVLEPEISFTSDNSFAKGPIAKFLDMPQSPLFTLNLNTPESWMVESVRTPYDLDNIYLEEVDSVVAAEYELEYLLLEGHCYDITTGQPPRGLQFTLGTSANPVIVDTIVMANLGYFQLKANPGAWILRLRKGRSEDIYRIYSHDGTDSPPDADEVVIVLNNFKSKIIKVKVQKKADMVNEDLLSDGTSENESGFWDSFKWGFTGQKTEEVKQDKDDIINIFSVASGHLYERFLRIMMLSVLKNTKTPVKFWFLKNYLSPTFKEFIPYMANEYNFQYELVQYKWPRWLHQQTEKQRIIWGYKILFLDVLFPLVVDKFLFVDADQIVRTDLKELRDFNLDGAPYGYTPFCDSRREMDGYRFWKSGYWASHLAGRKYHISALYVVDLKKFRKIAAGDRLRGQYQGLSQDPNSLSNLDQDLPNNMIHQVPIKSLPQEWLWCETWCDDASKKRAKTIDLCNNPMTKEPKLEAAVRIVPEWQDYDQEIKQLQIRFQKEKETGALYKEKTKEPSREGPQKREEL
Chain of UniProt Q96S82 (Q96S82 whole entry): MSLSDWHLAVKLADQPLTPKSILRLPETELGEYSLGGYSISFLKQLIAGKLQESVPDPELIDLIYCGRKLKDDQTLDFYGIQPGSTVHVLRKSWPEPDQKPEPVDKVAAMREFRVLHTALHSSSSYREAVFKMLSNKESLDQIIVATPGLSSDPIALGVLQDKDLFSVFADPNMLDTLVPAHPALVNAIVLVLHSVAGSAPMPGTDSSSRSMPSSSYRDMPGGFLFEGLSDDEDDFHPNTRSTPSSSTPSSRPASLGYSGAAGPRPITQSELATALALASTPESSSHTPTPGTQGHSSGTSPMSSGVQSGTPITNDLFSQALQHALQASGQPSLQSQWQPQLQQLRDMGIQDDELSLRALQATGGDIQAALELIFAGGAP
Chain of UniProt O60858 (O60858 whole entry, looked up): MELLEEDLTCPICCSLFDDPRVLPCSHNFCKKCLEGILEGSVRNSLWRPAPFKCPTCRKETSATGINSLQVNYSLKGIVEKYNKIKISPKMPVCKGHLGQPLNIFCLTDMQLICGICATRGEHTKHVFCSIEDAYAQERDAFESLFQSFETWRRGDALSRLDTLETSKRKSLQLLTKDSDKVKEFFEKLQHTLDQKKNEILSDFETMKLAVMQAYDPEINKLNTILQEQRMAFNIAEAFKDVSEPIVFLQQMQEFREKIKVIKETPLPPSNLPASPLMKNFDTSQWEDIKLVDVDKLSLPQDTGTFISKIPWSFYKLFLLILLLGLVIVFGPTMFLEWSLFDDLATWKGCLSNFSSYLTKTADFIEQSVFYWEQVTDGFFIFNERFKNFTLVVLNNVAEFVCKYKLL
Chain of UniProt Q9H0U9 (Q9H0U9 whole entry): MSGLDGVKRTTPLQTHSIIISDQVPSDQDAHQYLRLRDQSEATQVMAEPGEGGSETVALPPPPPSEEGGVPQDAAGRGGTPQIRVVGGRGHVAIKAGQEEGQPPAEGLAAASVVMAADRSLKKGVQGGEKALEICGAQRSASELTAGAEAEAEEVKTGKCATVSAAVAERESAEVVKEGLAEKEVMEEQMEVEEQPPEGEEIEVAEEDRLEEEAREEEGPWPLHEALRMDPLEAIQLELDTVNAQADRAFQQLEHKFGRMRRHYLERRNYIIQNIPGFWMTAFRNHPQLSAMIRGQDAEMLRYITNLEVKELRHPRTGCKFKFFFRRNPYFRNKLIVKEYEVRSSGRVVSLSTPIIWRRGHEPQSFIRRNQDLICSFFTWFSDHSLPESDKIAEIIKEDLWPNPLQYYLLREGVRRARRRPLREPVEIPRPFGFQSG

Target	probe-labelled cysteine peptide fold change (10 µM)	probe-labelled cysteine peptide fold change (50 µM)
UFC1_Q9Y3C8_116_ICLTDHFKPLWAR (UniProt Q9Y3C8)	-0.183	-1.26
UBL7_Q96S82_66_LQESVPDPELIDLIYCGR (UniProt Q96S82)	-0.109	-0.328
UBR2_Q8IWV8_1717_GNPLHLCK (UniProt Q8IWV8)	-0.263	-1.31
VPS13C_Q709C8_2289_GIEHSLIEENCGVVVESIQVTLECGLGHR (UniProt Q709C8)	-0.105	-0.0661
TRIM13_O60858_106_GHLGQPLNIFCLTDMQLICGICATR (UniProt O60858)	0.0739	-0.215
TSPYL1_Q9H0U9_375_NQDLICSFFTWFSDHSLPESDK (UniProt Q9H0U9)	0.781	1.06
UBR5_O95071_572_VGVLMESVWNMNDSCR (UniProt O95071)	-0.0405	0.0537
TRIM25_Q14258_110_ASAPSPNAQVACDHCLK (UniProt Q14258)	-0.0981	-0.283
TRAPPC13_A5PLN9_327_LSLEAIPDTVNLEEPFHITCK (UniProt A5PLN9)	0.0844	0.00702
U2SURP_O15042_918_EKDECTPTRK (UniProt O15042)	-0.0489	0.231
TRRAP_Q9Y4A5_3535_IYPYLVMNDACLTESR (UniProt Q9Y4A5)	-0.136	-0.0829
TXNRD2_Q9NNW7_279_GCAPSR (UniProt Q9NNW7)	0.0601	1.36
UGGT1_Q9NYU2_1475+1479_SLPQEWLWCETWCDDASK (UniProt Q9NYU2)	-0.291	-0.0794
TRIM25_Q14258_498_FTYCSQVLGLHCYK (UniProt Q14258)	-1.23	-2.92
